Some test systems named below: DU-145 prostate; K-562 leukemia; MALME-3M melanoma; MDA-MB-231 breast; RXF 393 renal; SF-268 CNS; SF-295 CNS; SF-539 CNS; UACC-257 melanoma; M14 melanoma; HCT-15 colon; HT29 colon; SNB-75 CNS; SNB-19 CNS; U251 CNS; SK-MEL-5 melanoma; UACC-62 melanoma; LOX IMVI melanoma; SK-MEL-28 melanoma; PC-3 prostate.
Common to all, as to assay: NCI-60 one-dose screen, 48 h (100 = growth as untreated, 0 = no growth, -100 = all killed)
Common to all, as to conditions: 10 µM

The record followed here is PubChem BioAssay (NCI).

The panel holds about 83,000 compounds, 20% with a hit somewhere; the sample as a whole holds those more often.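 Results are percent growth after 48 hours of single-concentration exposure. 100 means growth as in untreated cells, lower positive values show inhibition; negative values down to -100 show cell death.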 Unmarked numbers belong to inactive results. Calls of active or inactive are those of the source. How the source made its calls: active means growth percent below 10; inactive means the rest.

For `COc1cc(Cl)cc(-c2nn(-c3cccc(NC(=O)Nc4cccc(C(F)(F)F)c4)c3)cc2-c2ccncc2)c1`, the growth with DU-145 prostate was 15.9%; in the test with K-562 leukemia, 7.61% (active); in the test on MALME-3M melanoma it was -16.6% (active); in the test with MDA-MB-231 breast, -9.21% (active); in the test with RXF 393 renal, 11.8%; in the test on SF-268 CNS it was 27.9%. Besides, the growth was -7.87% (active) in the test on SF-295 CNS; 17% in the test with SF-539 CNS; -11.7% (active) with UACC-257 melanoma; 9.99% (active) with M14 melanoma; 7.83% (active) in the test with HCT-15 colon; 5.75% (active) in the test on HT29 colon. Moreover, the growth with SNB-75 CNS was 12.5%; in the test with SNB-19 CNS, 16.1%; with U251 CNS, 4.59% (active); in the test with SK-MEL-5 melanoma, 5.3% (active); with UACC-62 melanoma, -11.5% (active); with LOX IMVI melanoma it was 4.64% (active). In the test with SK-MEL-28 melanoma, the growth was 14.1%.
As to `COC(=O)[C@]12CC[C@@H](C)[C@H](C)[C@@H]1C1=CC[C@@H]3[C@@]4(C)C[C@@H](O)[C@H](O)[C@@](C)(CO)[C@@H]4[C@H](O)C[C@@]3(C)[C@]1(C)CC2`, the growth in the test with DU-145 prostate was -82.5% (active); in the test on K-562 leukemia, -31.7% (active); in the test on MALME-3M melanoma it was -55.9% (active); in the test with MDA-MB-231 breast, -66.3% (active); in the test on RXF 393 renal it was -81.6% (active); in the test with SF-268 CNS, -31% (active). The growth in the test on SF-295 CNS was -78.5% (active); in the test on SF-539 CNS, -58.4% (active); with UACC-257 melanoma, -85.1% (active); with M14 melanoma, -71.3% (active); with HCT-15 colon, -51.4% (active); in the test on HT29 colon it was -90.5% (active). For the same compound, the growth with SNB-75 CNS was -37.7% (active); with U251 CNS it was -94.6% (active); in the test with PC-3 prostate it was -34.5% (active); in the test with SK-MEL-5 melanoma, -95.8% (active); with UACC-62 melanoma, -64% (active); with LOX IMVI melanoma it was -93% (active). Moreover, in the test on SK-MEL-28 melanoma, the growth was -48.4% (active).
Turning to `CCCCn1c(=O)[nH]c(N)c(C(c2ccc(Cl)cc2)c2c(N)[nH]c(=O)n(CCCC)c2=O)c1=O`, the growth with DU-145 prostate is 65.7%; with K-562 leukemia it was 28.7%; in the test with MALME-3M melanoma, 68.9%; with MDA-MB-231 breast, 54.4%; in the test on RXF 393 renal it was 18.7%; with SF-268 CNS, 38.1%. In addition, the growth in the test with SF-295 CNS was 35.2%; with SF-539 CNS, 43.9%; in the test with UACC-257 melanoma, 41%; in the test with M14 melanoma it was 35%; in the test with HCT-15 colon, 76.9%; with HT29 colon, 24.6%. Further, the growth in the test with SNB-75 CNS is 57.1%; with SNB-19 CNS it was 47.9%; in the test with U251 CNS, 35.8%; with SK-MEL-5 melanoma it was -11.3% (active); in the test with UACC-62 melanoma, 41.3%; in the test with LOX IMVI melanoma, 41.2%. Also, the growth in the test on SK-MEL-28 melanoma is 44.7%.
For `O=[N+]([O-])c1cc2ncccc2c2ncccc12`, the growth in the test on DU-145 prostate is 89.7%; in the test on K-562 leukemia, 49.3%; with MALME-3M melanoma, 72.8%; in the test with MDA-MB-231 breast it was 60.6%; in the test on RXF 393 renal, 92.4%; in the test with SF-268 CNS it was 91.5%. Besides, the growth in the test on SF-295 CNS is 134%; with SF-539 CNS, 93.6%; with UACC-257 melanoma, 90.5%; in the test with M14 melanoma, 84.5%; with HCT-15 colon, 71.9%; with HT29 colon it was 102%. The growth with SNB-75 CNS is 88.2%; in the test with SNB-19 CNS, 96%; in the test with U251 CNS, 102%; in the test on SK-MEL-5 melanoma, 72.1%; in the test with UACC-62 melanoma, 76.4%; in the test on LOX IMVI melanoma, 45.5%. Also, the growth in the test on SK-MEL-28 melanoma is 92%.
As to `c1ccc(C2CCCCC2)c(OCCCCCN2CCNCC2)c1`, the growth in the test with DU-145 prostate is 72.8%; in the test on K-562 leukemia, -13.1% (active); in the test on MALME-3M melanoma it was 43%; with MDA-MB-231 breast, 15.9%; with RXF 393 renal, 36.4%; in the test on SF-268 CNS it was 70.7%. The growth with SF-295 CNS was 63.5%; in the test on SF-539 CNS, 68.7%; with UACC-257 melanoma, 19.9%; with M14 melanoma, -66.5% (active); in the test with HCT-15 colon, -34.7% (active); with HT29 colon it was 3.84% (active). In addition, the growth was 48.3% with SNB-75 CNS; 71.1% with SNB-19 CNS; 26.1% with U251 CNS; 16.5% with SK-MEL-5 melanoma; -51.3% (active) in the test on UACC-62 melanoma; -35% (active) in the test with LOX IMVI melanoma. Besides, the growth in the test with SK-MEL-28 melanoma is -15.8% (active).
With `Cc1ccc([P+](Cc2ccc([N+](=O)[O-])cc2)(c2ccc(C)cc2)c2ccc(C)cc2)cc1`, the growth in the test on DU-145 prostate is 78.3%; with K-562 leukemia it was 11.2%; in the test on MALME-3M melanoma, -15% (active); in the test on MDA-MB-231 breast, 41.6%; in the test on RXF 393 renal, 67.2%; with SF-268 CNS, 54.2%. The growth with SF-295 CNS is 45.2%; in the test on SF-539 CNS, 69%; in the test on UACC-257 melanoma, -14.6% (active); in the test on M14 melanoma, 19%; in the test with HCT-15 colon it was 96.7%; with HT29 colon, 23.1%. The growth in the test on SNB-75 CNS is 30.9%; in the test with U251 CNS it was 39.6%; with PC-3 prostate it was 38.7%; in the test on SK-MEL-5 melanoma, -12.4% (active); in the test with UACC-62 melanoma, -0.637% (active); in the test with LOX IMVI melanoma, 32.4%. Moreover, the growth in the test with SK-MEL-28 melanoma was 28.4%.
Consider `COc1cc(C2C=C(c3ccc(Cl)c(Cl)c3)N=C3SC(C)=CN32)cc(OC)c1OC` (configuration not stated), for which the growth with DU-145 prostate was 80.3%; in the test with K-562 leukemia, 32.1%; with MALME-3M melanoma, 82.9%; in the test on MDA-MB-231 breast, 89%; in the test with RXF 393 renal it was 67.1%; in the test with SF-268 CNS it was 87.8%. In addition, the growth in the test with SF-295 CNS is 75.6%; in the test on SF-539 CNS, 81%; in the test on UACC-257 melanoma it was 98.8%; with M14 melanoma it was 86.4%; in the test with HCT-15 colon, 64.8%; with HT29 colon, 53.1%. In addition, the growth in the test with SNB-75 CNS was 81.7%; with U251 CNS it was 51.2%; with PC-3 prostate it was 59.2%; with SK-MEL-5 melanoma, 83.9%; with UACC-62 melanoma, 85.8%; in the test with LOX IMVI melanoma, 41.3%. Besides, in the test with SK-MEL-28 melanoma, the growth was 102%.
With `CCN1CCN(c2ccc(Nc3ncnc4c3nnn4CCc3cc(OC)cc(OC)c3)cc2)CC1`, the growth in the test with DU-145 prostate is 104%; in the test with K-562 leukemia it was 77.7%; in the test with MALME-3M melanoma, 92.6%; in the test on MDA-MB-231 breast it was 95.4%; in the test on RXF 393 renal it was 97.7%; in the test with SF-268 CNS it was 97.4%. The growth in the test with SF-295 CNS was 90.2%; in the test on SF-539 CNS, 95.5%; in the test with UACC-257 melanoma, 84.8%; with M14 melanoma, 98.6%; with HCT-15 colon, 63.6%; with HT29 colon, 57.9%. Besides, the growth is 79.8% in the test with SNB-75 CNS; 77.4% in the test with U251 CNS; 82.2% in the test on PC-3 prostate; 73.5% in the test on SK-MEL-5 melanoma; 93.9% in the test with UACC-62 melanoma; 88.1% in the test on LOX IMVI melanoma. In addition, the growth with SK-MEL-28 melanoma was 101%.
